From publication PMC7862700, “An all-to-all approach to the identification of sequence-specific readers for epigenetic DNA modifications on cytosine”

Experiments:
Assay in all cases: DAPPL (digital affinity profiling via proximity ligation, sequencing); 10 mM Tris-HCl pH 7.5, 50 mM NaCl, 1 mM DTT, 4% glycerol, room temperature, 30 min; GST-TFs on glutathione beads, 16-mer random dsDNA library, 0.1% formaldehyde crosslink after washing; high values mean tight binding
FEV = target: T1, FEV (Homo sapiens, UniProt Q99581 1-238); conditions: protein: recombinant; tags: N-terminal GST; dsDNA, one strand shown
T1 sequence: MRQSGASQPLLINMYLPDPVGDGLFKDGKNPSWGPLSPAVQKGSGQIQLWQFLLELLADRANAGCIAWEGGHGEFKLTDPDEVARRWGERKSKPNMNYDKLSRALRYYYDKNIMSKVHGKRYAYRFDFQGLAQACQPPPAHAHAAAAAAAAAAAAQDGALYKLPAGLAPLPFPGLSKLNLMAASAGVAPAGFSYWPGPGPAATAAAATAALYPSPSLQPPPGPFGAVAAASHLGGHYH
Method in brief: (§1)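 Human transcription factors were made in yeast as GST fusions, captured on glutathione beads and barcoded with DNA. With a tag-only sample included, the pool was incubated with 200 nmole of a random double-stranded 16-mer DNA library in Tris/NaCl/DTT/glycerol buffer at room temperature for 30 min, then crosslinked with 0.1% formaldehyde after washing, ligated by proximity, amplified and sequenced. For binding signal, each hexamer's read frequency for a factor is divided by its frequency for the tag-only sample.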

ETV5 = ETV5 (Homo sapiens, UniProt P41161 1-510); conditions: protein: recombinant; tags: N-terminal GST; dsDNA, one strand shown
Method in brief: as §1

HSF1 = HSF1 (Homo sapiens, UniProt Q00613 1-529); conditions: protein: recombinant; tags: N-terminal GST; chain copies: 3; dsDNA, one strand shown
Method in brief: as §1

SPIC = target: T2, SPIC (Homo sapiens, UniProt Q8N5J4 1-248); conditions: protein: recombinant; tags: N-terminal GST; dsDNA, one strand shown
T2 sequence: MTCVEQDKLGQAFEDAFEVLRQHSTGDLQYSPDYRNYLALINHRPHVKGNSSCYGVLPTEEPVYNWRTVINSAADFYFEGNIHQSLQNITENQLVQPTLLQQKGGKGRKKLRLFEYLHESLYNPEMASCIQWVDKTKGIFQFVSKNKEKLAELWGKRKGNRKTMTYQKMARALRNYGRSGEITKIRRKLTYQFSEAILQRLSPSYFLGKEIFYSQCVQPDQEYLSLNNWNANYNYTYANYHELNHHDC
Method in brief: as §1

ELF4 = ELF4 (Homo sapiens, UniProt Q99607 1-663); conditions: protein: recombinant; tags: N-terminal GST; dsDNA, one strand shown
Method in brief: as §1

ELK4 = target: T3, ELK4 (Homo sapiens, UniProt P28324-2 1-405); conditions: protein: recombinant; tags: N-terminal GST; dsDNA, one strand shown
T3 sequence: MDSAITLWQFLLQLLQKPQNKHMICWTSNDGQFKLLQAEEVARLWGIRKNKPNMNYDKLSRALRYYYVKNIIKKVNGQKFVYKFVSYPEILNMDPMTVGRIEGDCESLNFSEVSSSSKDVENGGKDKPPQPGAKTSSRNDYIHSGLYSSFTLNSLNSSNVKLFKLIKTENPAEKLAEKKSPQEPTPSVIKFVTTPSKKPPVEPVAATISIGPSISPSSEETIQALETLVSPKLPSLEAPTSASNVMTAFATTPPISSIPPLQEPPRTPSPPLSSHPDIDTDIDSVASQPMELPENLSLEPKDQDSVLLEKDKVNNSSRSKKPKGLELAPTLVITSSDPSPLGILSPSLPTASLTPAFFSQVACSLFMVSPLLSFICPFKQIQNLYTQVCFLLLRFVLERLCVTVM
Method in brief: as §1

ETV2 = target: T4, ETV2 (Homo sapiens, UniProt O00321 1-342); conditions: protein: recombinant; tags: N-terminal GST; dsDNA, one strand shown
T4 sequence: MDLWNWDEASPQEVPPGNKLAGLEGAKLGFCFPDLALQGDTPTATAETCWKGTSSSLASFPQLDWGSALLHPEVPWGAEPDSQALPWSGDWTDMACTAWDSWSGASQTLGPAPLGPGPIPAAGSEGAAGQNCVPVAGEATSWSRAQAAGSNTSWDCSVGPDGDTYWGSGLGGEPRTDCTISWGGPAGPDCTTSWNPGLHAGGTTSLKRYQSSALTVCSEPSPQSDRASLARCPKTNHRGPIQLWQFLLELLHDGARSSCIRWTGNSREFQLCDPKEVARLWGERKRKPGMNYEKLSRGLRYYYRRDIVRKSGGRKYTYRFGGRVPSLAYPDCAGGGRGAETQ
Method in brief: as §1

ELF3 = target: T5, ELF3 (Homo sapiens, UniProt P78545 1-371); conditions: protein: recombinant; tags: N-terminal GST; dsDNA, one strand shown
T5 sequence: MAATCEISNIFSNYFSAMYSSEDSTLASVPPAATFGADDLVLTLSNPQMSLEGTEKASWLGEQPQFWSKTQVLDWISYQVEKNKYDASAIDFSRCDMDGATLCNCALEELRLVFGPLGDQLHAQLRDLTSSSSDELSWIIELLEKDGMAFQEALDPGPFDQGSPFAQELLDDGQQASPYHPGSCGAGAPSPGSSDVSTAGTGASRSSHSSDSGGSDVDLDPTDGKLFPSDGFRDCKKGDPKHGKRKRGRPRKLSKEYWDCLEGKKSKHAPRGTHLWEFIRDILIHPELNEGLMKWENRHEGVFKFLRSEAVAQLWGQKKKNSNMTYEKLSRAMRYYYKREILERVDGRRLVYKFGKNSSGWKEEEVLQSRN
Method in brief: as §1

CRX = CRX (Homo sapiens, UniProt O43186 1-299); conditions: protein: recombinant; tags: N-terminal GST; dsDNA, one strand shown
Method in brief: as §1

ETV1 = ETV1 (Homo sapiens, UniProt P50549 1-477); conditions: protein: recombinant; tags: N-terminal GST; dsDNA, one strand shown
Method in brief: as §1

ERF = target: T6, ERF (Homo sapiens, UniProt P50548 1-548); conditions: protein: recombinant; tags: N-terminal GST; dsDNA, one strand shown
T6 sequence: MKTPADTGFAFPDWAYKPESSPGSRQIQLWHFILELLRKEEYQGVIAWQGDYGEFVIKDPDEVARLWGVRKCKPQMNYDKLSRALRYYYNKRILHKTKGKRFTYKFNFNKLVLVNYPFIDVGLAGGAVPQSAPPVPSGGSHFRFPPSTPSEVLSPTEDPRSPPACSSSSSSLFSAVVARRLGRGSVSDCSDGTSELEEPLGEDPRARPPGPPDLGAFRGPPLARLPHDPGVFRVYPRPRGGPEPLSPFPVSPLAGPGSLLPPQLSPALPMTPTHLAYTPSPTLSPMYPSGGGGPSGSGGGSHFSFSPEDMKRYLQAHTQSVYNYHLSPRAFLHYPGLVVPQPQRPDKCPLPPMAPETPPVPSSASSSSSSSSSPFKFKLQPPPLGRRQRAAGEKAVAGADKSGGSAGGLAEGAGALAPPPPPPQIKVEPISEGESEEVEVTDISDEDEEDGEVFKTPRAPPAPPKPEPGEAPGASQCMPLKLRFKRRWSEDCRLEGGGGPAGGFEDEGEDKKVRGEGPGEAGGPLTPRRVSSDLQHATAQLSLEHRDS
Method in brief: as §1

ETV3L = target: T7, ETV3L (Homo sapiens, UniProt Q6ZN32 1-361); conditions: protein: recombinant; tags: N-terminal GST; dsDNA, one strand shown
T7 sequence: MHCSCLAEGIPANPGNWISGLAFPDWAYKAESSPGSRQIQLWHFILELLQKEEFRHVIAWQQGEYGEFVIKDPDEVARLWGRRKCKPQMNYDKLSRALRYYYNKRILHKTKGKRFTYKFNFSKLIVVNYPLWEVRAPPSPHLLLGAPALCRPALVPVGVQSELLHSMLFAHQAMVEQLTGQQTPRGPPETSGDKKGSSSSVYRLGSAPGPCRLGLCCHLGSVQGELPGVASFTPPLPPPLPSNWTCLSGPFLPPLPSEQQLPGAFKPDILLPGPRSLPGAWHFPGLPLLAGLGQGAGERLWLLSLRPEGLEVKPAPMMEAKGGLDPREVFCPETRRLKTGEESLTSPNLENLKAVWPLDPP
Method in brief: as §1

ETS2 = target: T8, ETS2 (Homo sapiens, UniProt P15036 1-469); conditions: protein: recombinant; tags: N-terminal GST; dsDNA, one strand shown
T8 sequence: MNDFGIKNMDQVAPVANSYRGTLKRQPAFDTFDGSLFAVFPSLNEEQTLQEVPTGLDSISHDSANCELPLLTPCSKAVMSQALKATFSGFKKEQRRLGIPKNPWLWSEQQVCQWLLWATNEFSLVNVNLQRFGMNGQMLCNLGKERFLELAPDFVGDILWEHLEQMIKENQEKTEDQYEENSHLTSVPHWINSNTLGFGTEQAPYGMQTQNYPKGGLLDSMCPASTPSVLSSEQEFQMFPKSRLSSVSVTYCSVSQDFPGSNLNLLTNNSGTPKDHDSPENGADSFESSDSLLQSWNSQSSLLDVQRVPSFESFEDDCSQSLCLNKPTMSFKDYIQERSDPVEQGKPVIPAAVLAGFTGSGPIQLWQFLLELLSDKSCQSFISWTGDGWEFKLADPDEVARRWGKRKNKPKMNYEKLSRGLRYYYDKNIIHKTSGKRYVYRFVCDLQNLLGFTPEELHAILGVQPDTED
Method in brief: as §1

SPDEF = target: T9, SPDEF (Homo sapiens, UniProt O95238 1-335); conditions: protein: recombinant; tags: N-terminal GST; dsDNA, one strand shown
T9 sequence: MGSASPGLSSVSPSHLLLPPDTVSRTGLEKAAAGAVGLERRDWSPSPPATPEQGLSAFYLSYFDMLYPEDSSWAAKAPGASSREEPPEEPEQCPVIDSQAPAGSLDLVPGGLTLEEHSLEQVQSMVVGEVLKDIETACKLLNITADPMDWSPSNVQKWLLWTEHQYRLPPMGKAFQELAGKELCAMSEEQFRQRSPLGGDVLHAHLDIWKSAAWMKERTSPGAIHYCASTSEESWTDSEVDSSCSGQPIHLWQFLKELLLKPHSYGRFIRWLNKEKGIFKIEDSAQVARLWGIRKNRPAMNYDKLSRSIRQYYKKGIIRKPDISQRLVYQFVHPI
Method in brief: as §1

ETV7 = target: T10, ETV7 (Homo sapiens, UniProt Q9Y603 1-341); conditions: protein: recombinant; tags: N-terminal GST; dsDNA, one strand shown
T10 sequence: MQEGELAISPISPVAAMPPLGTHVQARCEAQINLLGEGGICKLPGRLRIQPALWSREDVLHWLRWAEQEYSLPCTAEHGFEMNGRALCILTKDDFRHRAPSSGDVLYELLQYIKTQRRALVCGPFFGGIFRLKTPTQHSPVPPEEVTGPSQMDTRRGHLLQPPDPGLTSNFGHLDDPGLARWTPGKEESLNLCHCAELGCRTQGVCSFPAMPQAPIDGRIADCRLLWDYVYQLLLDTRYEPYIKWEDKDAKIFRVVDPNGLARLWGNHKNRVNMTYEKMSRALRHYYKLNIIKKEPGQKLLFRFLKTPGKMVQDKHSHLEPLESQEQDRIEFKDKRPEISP
Method in brief: as §1

ELF5 = target: T11, ELF5 (Homo sapiens, UniProt Q9UKW6-2 1-255); conditions: protein: recombinant; tags: N-terminal GST; dsDNA, one strand shown
T11 sequence: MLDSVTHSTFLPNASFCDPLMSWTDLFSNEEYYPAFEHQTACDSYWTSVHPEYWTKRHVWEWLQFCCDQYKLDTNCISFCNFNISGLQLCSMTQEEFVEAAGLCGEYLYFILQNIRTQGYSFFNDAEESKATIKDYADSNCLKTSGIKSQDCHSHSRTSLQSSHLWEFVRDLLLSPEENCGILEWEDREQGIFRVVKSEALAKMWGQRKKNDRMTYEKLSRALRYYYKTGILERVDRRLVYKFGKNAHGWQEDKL
Method in brief: as §1

ETV3 = target: T12, ETV3 (Homo sapiens, UniProt P41162-2 1-143); conditions: protein: recombinant; tags: N-terminal GST; dsDNA, one strand shown
T12 sequence: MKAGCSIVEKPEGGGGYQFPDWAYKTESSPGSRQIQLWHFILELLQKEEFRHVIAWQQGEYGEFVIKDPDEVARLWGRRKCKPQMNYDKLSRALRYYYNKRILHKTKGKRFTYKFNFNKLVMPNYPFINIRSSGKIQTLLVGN
Method in brief: as §1

ETV6 = ETV6 (Homo sapiens, UniProt P41212 1-452); conditions: protein: recombinant; tags: N-terminal GST; dsDNA, one strand shown
Method in brief: as §1

Chain of ETV6 (P41212 whole entry): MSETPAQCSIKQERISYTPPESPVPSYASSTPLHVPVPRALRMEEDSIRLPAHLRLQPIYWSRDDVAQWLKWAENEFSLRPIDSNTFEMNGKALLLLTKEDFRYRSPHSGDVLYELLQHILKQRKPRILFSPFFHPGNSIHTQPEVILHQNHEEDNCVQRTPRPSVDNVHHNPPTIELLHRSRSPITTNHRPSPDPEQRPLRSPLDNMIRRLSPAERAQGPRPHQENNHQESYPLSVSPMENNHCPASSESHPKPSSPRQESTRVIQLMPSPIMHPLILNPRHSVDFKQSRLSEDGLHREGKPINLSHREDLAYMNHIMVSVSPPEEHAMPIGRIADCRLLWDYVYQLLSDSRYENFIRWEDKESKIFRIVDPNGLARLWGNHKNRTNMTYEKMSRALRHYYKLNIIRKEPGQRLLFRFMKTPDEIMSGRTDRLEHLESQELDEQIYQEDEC
Chain of CRX (O43186 whole entry): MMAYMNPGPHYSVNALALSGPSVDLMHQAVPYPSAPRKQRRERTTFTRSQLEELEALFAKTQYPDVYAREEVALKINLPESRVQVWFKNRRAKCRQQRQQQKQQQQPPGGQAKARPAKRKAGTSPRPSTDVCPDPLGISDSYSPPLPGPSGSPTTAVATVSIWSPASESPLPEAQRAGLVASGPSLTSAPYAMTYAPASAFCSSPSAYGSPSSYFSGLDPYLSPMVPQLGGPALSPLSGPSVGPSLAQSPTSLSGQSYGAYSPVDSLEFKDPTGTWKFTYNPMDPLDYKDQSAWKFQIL
Chain of ELF4 (Q99607 whole entry): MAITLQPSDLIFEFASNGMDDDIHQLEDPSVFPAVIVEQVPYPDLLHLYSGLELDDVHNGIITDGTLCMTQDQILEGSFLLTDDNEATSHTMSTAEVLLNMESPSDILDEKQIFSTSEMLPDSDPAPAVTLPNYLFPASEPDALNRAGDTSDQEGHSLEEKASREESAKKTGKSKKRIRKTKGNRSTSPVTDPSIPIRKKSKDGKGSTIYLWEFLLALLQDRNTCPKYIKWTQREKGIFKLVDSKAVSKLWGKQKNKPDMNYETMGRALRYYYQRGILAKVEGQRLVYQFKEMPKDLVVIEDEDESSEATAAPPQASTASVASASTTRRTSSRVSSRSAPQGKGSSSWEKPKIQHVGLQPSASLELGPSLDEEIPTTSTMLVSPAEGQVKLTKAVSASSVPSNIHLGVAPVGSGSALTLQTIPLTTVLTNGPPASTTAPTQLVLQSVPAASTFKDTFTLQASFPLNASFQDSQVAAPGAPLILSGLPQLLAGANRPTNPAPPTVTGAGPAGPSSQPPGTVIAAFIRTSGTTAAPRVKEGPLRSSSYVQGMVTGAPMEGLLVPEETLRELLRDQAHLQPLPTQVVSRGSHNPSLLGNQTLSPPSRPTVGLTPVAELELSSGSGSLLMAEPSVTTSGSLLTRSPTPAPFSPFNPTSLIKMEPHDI
Chain of HSF1 (Q00613 whole entry): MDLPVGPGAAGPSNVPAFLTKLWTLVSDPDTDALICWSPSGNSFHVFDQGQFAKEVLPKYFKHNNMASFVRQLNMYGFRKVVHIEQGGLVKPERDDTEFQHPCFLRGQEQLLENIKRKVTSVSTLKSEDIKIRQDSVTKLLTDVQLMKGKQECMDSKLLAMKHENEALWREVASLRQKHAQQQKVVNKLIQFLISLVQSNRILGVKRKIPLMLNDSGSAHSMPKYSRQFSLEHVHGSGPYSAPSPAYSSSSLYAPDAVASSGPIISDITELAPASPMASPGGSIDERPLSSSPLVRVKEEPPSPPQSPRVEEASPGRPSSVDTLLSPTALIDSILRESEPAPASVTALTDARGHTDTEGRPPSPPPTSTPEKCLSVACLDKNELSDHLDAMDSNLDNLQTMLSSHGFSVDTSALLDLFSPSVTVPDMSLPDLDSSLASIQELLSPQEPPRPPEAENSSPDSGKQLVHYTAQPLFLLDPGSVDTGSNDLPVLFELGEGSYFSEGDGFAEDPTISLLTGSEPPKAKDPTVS
Chain of ETV1 (P50549 whole entry): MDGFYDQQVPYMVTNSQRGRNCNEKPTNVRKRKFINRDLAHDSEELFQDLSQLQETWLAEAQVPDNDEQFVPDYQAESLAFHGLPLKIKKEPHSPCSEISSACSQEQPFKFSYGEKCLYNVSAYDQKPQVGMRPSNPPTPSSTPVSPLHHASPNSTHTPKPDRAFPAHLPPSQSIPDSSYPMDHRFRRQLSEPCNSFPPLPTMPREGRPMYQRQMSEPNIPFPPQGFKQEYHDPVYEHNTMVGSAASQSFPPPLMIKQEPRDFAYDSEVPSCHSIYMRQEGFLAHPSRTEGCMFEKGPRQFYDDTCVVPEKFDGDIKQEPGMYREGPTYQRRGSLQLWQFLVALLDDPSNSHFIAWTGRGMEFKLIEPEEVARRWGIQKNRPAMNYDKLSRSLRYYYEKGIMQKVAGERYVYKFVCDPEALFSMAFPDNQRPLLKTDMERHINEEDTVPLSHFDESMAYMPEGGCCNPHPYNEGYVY
Chain of ETV5 (P41161 whole entry): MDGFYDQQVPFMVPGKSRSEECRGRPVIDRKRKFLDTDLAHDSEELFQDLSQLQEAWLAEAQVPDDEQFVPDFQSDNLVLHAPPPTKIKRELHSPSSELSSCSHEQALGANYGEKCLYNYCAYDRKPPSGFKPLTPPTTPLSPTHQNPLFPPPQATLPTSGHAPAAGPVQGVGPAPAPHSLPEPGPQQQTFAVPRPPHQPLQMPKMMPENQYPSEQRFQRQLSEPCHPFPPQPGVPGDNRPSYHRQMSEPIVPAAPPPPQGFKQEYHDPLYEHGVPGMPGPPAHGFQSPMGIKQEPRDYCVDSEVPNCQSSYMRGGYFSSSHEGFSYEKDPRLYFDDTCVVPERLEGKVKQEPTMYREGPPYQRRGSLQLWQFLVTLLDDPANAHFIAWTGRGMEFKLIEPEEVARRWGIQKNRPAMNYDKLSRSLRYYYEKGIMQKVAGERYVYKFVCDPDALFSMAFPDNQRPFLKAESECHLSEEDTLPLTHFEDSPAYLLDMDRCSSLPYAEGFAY

**Q.** What does the source list for TGGTTT?
**A.** binding signal (FEV): 1.54 fold enrichment (6-mer frequency, TF over GST control); binding signal (ETV5): 1.71 fold enrichment (6-mer frequency, TF over GST control); binding signal (HSF1): 1.4 fold enrichment (6-mer frequency, TF over GST control); binding signal (SPIC): 1.67 fold enrichment (6-mer frequency, TF over GST control); binding signal (ELF4): 1.54 fold enrichment (6-mer frequency, TF over GST control); binding signal (ELK4): 1.52 fold enrichment (6-mer frequency, TF over GST control); binding signal (ETV2): 1.34 fold enrichment (6-mer frequency, TF over GST control); binding signal (ELF3): 1.5 fold enrichment (6-mer frequency, TF over GST control); binding signal (CRX): 1.5 fold enrichment (6-mer frequency, TF over GST control); binding signal (ETV1): 1.69 fold enrichment (6-mer frequency, TF over GST control); binding signal (ERF): 1.53 fold enrichment (6-mer frequency, TF over GST control); binding signal (ETV3L): 1.51 fold enrichment (6-mer frequency, TF over GST control); binding signal (ETS2): 1.54 fold enrichment (6-mer frequency, TF over GST control); binding signal (SPDEF): 1.49 fold enrichment (6-mer frequency, TF over GST control); binding signal (ETV7): 1.44 fold enrichment (6-mer frequency, TF over GST control); binding signal (ELF5): 1.54 fold enrichment (6-mer frequency, TF over GST control); binding signal (ETV3): 1.52 fold enrichment (6-mer frequency, TF over GST control); binding signal (ETV6): 1.67 fold enrichment (6-mer frequency, TF over GST control)
